{"source": "ChEMBL document CHEMBL3988442", "about": "“University of Dundee, Small-Polar-MMV Screening Library” (2021)", "note": "Screen size: about 48,000 compounds; about 13,000 (27%) showed an effect of 50% or more. This is one part of the list.", "data": [{"system": "Wolbachia pipientis", "experiment": "Anti-Wolbachia Cell-Based Screen", "format": "functional", "parameters": "scale not given: in the data most compounds retested in dose-response had high values", "details": "5 µM", "units": {"Percent Effect": "%"}, "values": [{"molecule": "Cc1cnn(CC2CCCN2CC(=O)N(C)CCC#N)c1", "note": "(centres undefined)", "Percent Effect": -15.64}, {"molecule": "COc1cccc(Nc2nc(N3CCCC3)nc3c2CNCC3)c1.Cl", "Percent Effect": 154.5}, {"molecule": "COc1ccc(C(=O)NCCCOC(C)c2ccccc2)c(OC)c1", "note": "(centres undefined)", "Percent Effect": 92.39}, {"molecule": "Cc1noc(C)c1CNC(=O)N1CCC(CN2CCC(C)CC2)CC1", "Percent Effect": 0.5097}, {"molecule": "O=S(=O)(CCCN1CCOC(Cn2cccn2)C1)c1ccccc1", "note": "(centres undefined)", "Percent Effect": 7.752}, {"molecule": "O=C(c1ccc2cccc(F)c2n1)N1CCN(CCn2cccc2)CC1", "Percent Effect": 4.444}, {"molecule": "Cc1cccc(OCCNC(=O)CN2CCCC2Cn2cncn2)c1", "note": "(centres undefined)", "Percent Effect": 115.7}, {"molecule": "Cc1nc(CCN)cc(N2CCOc3ccc(Cl)cc3C2)n1", "Percent Effect": 10.69}, {"molecule": "Cc1cc(=O)n(CC(=O)Nc2ccc(C(N)=O)cc2)nc1C", "Percent Effect": 4.74}, {"molecule": "CCCNC(=O)C1CCN(Cc2csc(C(C)(C)C)n2)CC1", "Percent Effect": -3.863}, {"molecule": "O=C(NCCCN1CCOCC1)c1ccc(-c2ccccc2)[nH]c1=O", "Percent Effect": -4.893}, {"molecule": "O=C(CC1CCCO1)NCCc1ccc(Br)cc1F", "note": "(centres undefined)", "Percent Effect": 2.724}, {"molecule": "CCc1nccn1-c1cncc(C2CCCN2Cc2ccccn2)n1", "note": "(centres undefined)", "Percent Effect": 112.2}, {"molecule": "Cc1ccc2c(n1)N(Cc1cccnc1)CCN(C(=O)C1CCC1)C2.O=C(O)C(F)(F)F.O=C(O)C(F)(F)F", "Percent Effect": -8.761}, {"molecule": "CCCN(CCC)C(=O)c1cc(CN2CCC(O)CC2)on1", "Percent Effect": -23.18}, {"molecule": "Cc1cccc(N2CCN(C(=O)CN3CCN(CCO)CC3)CC2)c1", "Percent Effect": -11.5}, {"molecule": "CCc1nn(C)c(Cl)c1CN1CCC(Cc2nncn2C)CC1", "Percent Effect": 1.908}, {"molecule": "CCC(=O)NCC(c1ccc(SC)cc1)N1CCc2sccc2C1", "note": "(centres undefined)", "Percent Effect": 101.9}, {"molecule": "Cc1cc(C(=O)N2CCN(C(=O)CCC3CCCCC3)CC2)n(C)n1", "Percent Effect": -12.7}, {"molecule": "Cc1cccc2cc(CN3CCC(O)(CN4CCCC4)CC3)c(=O)[nH]c12", "Percent Effect": -13.98}, {"molecule": "CCc1c(C(=O)O)nnn1-c1cc(C)cc(C)c1", "Percent Effect": 90.67}, {"molecule": "COc1cccc(CN2CCC3(CCN(c4ncc(F)cn4)CC3)C2)c1.O=C(O)C(F)(F)F", "Percent Effect": -1.729}, {"molecule": "O=C(O)C(F)(F)F.O=C1CC[C@]2(CC[C@@H](NC3CCOCC3)CC2)N1Cc1ccccc1", "Percent Effect": -21.38}, {"molecule": "O=C(N[C@H]1CN(c2nc(CO)cs2)C[C@@H]1C1CC1)C1CCCCC1", "Percent Effect": 92.34}, {"molecule": "CC(O)CN1CCN(Cc2coc(-c3cccc(Cl)c3)n2)CC1", "note": "(centres undefined)", "Percent Effect": -12.56}, {"molecule": "CC(NC(=O)NC1CCN(Cc2ccncc2)CC1)c1ccccc1F", "note": "(centres undefined)", "Percent Effect": -8.351}, {"molecule": "CNC(=O)[C@H]1C[C@H]2OCC[C@H]2N(CC2CCOCC2)C1.O=C(O)C(F)(F)F", "Percent Effect": -4.721}, {"molecule": "CC(C)NC(=O)c1nc2c(s1)CCCN2Cc1ccccc1", "Percent Effect": -9.51}, {"molecule": "Cc1cc(C)n(CC2CCCN2CCCc2nc3ccccc3o2)n1", "note": "(centres undefined)", "Percent Effect": 125.1}, {"molecule": "CN(C)CCN1CCOCC2(CCN(Cc3ccc[nH]3)CC2)C1.O=C(O)C(F)(F)F.O=C(O)C(F)(F)F.O=C(O)C(F)(F)F", "Percent Effect": -10.04}, {"molecule": "Cc1cnn(CC2CCCN2C(=O)c2cccnc2-n2cncn2)c1", "note": "(centres undefined)", "Percent Effect": 106.4}, {"molecule": "O=C(NCCOc1ncc(Cl)cc1Cl)c1ccoc1", "Percent Effect": 25.9}, {"molecule": "CCNC(=O)NCc1ccnc(N(C)C)n1", "Percent Effect": -21.64}, {"molecule": "NCCC(=O)N1CCC2(CC1)CN(C(=O)Cc1ccc(Cl)cc1)CCO2", "Percent Effect": 115.1}, {"molecule": "COCCC1(C(=O)NCCc2nncn2C2CC2)CCC1", "Percent Effect": -3.297}, {"molecule": "Cc1cc(CSc2nc(=O)ccn2C(C)C)no1", "Percent Effect": -4.933}, {"molecule": "Cc1cc2c(=O)n(CC(=O)N3CCn4cccc4C3C(C)C)cnc2s1", "note": "(centres undefined)", "Percent Effect": 139.9}, {"molecule": "CCOc1ccccc1CNC(=O)NCC(c1cnn(C)c1)N(C)C", "note": "(centres undefined)", "Percent Effect": -20.46}, {"molecule": "Cn1cccc1C(=O)N1CCC2(CCN2c2ncccn2)C1.O=C(O)C(F)(F)F", "note": "(centres undefined)", "Percent Effect": 93.48}, {"molecule": "CCN(C)C(=O)c1cc(-c2cn(C(C)C)cn2)n2ccccc12", "Percent Effect": 4.681}, {"molecule": "COc1ccc(NC(=O)CN2CCCCC2C2OCCO2)cc1", "note": "(centres undefined)", "Percent Effect": 17.05}, {"molecule": "O=C(c1ccc2occc2c1)N1CCC(C(=O)O)(n2cccn2)CC1", "Percent Effect": 17.51}, {"molecule": "COc1c(C2CCCN2Cc2cc(C)no2)c(C)nn1C", "note": "(centres undefined)", "Percent Effect": -10.58}, {"molecule": "Cl.O=C1C(NCc2ccc3c(c2)CCO3)CCN1Cc1ccccc1", "note": "(centres undefined)", "Percent Effect": -4.636}, {"molecule": "Cc1ccccc1C1(O)CCN(C(=O)CCc2cn3ccccc3n2)C1", "note": "(centres undefined)", "Percent Effect": -1.584}, {"molecule": "O=C(CSc1nnc[nH]1)NCc1sccc1Br", "Percent Effect": -6.223}, {"molecule": "CCOc1ccc(Cl)c(C(=O)N2CCCSCC2)n1", "Percent Effect": 87.04}, {"molecule": "Cc1nnc(CN(C)CC2CCCCC2)o1", "Percent Effect": 96.6}, {"molecule": "CCc1nnc(N2CCN(CCc3ccccc3)C(=O)C2)o1", "Percent Effect": -17.07}, {"molecule": "Cc1cnccc1CNCc1ccc(OC23CCCN(CC2)C3)cc1", "note": "(centres undefined)", "Percent Effect": 106.9}, {"molecule": "c1ccc2c(c1)CC(N1CCCN(Cc3cccc4nonc34)CC1)C2", "Percent Effect": -60.59}, {"molecule": "COCCn1cc(NCc2c[nH]nc2-c2ccc(OC)cc2)cn1", "Percent Effect": -43.6}, {"molecule": "Cn1cc(N2CC3(CCN(Cc4nccn4C)C3)CC2=O)cn1.O=C(O)C(F)(F)F", "note": "(centres undefined)", "Percent Effect": -13.1}, {"molecule": "Cc1nn(C)cc1CCC(=O)N1CCCC(n2cncn2)C1", "note": "(centres undefined)", "Percent Effect": -0.08809}, {"molecule": "Cc1cccc(Cc2cc(C)nc(C3CCCNC3)c2)c1", "note": "(centres undefined)", "Percent Effect": 70.21}, {"molecule": "CCc1nc(CCNC(=O)NC2CCN(C(C)C)C2)sc1C", "note": "(centres undefined)", "Percent Effect": -28.06}, {"molecule": "Cc1nc2c(NC(CC(C)(C)C)c3cccnc3)ncnc2o1", "note": "(centres undefined)", "Percent Effect": -3.479}, {"molecule": "Cc1ccc(C(=O)N2CCCCC2c2[nH]ncc2S(C)(=O)=O)cn1", "note": "(centres undefined)", "Percent Effect": 107.9}, {"molecule": "CC(C)CN1CCCC2(CCN(C(=O)c3cnccn3)C2)C1", "note": "(centres undefined)", "Percent Effect": -16.61}, {"molecule": "CN(C)c1ccc2c(c1)CN(C(=O)c1ccco1)C2c1cnco1", "note": "(centres undefined)", "Percent Effect": 6.499}, {"molecule": "O=C(c1ccc(-c2cccs2)cc1F)N1CCN(CCO)CC1", "Percent Effect": -12.79}, {"molecule": "CCC(C)(C)n1nnnc1C(c1cccs1)N1CCc2ccccc21", "note": "(centres undefined)", "Percent Effect": 114.5}, {"molecule": "Cn1ccnc1C(=O)N1CCC2(CCN2CC2CC2)C1.O=C(O)C(F)(F)F", "note": "(centres undefined)", "Percent Effect": -29.26}, {"molecule": "Cc1cnn(C2CCCN(C(=O)c3cn4cccnc4n3)C2)c1", "note": "(centres undefined)", "Percent Effect": -8.081}, {"molecule": "COc1cccc2c1N(S(=O)(=O)c1cc(C(=O)O)cs1)CCC2", "Percent Effect": -3.989}, {"molecule": "CC(C)CN1CCN(C)C2(CCN(c3nccs3)CC2)C1=O.O=C(O)C(F)(F)F", "Percent Effect": -15.41}, {"molecule": "CS(=O)(=O)NCC1CCCN(C(=O)COCC(F)(F)F)C1", "note": "(centres undefined)", "Percent Effect": -5.002}, {"molecule": "CCOCCNC(=O)c1cc(Br)c2c(c1)OCCO2", "Percent Effect": -10.75}, {"molecule": "CC1CN(c2ccc(CNC(=O)NCc3ccoc3)cn2)CCO1", "note": "(centres undefined)", "Percent Effect": 4.131}, {"molecule": "CCCc1nnsc1C(=O)N1CCN(CC(O)c2ccco2)CC1.Cl", "note": "(centres undefined)", "Percent Effect": -2.42}, {"molecule": "COc1ccc(Cl)cc1CS(=O)(=O)Cc1nc(C)no1", "Percent Effect": 9.011}, {"molecule": "CCn1nc(C)c2ncnc(NCCCN3CCOCC3)c21", "Percent Effect": 9.832}, {"molecule": "COc1cc(F)cc(NC(=O)NCc2cccc(N(C)C)n2)c1", "Percent Effect": 5.244}, {"molecule": "CCN(C)S(=O)(=O)c1c(F)cc(NC(C)=O)cc1F", "Percent Effect": 15.35}, {"molecule": "CC1CCCN(c2ccc(C(N)=O)cc2NC(=O)CC2=CCNCC2)C1", "note": "(centres undefined)", "Percent Effect": 16.61}, {"molecule": "CC(C)N1CCC(c2ccnc3c(C(=O)N4CCCC4)ncn23)CC1", "Percent Effect": -18.47}, {"molecule": "N#Cc1cccnc1N1CCC(c2nc(C(F)(F)F)c[nH]2)CC1", "Percent Effect": -10.33}, {"molecule": "CNC(=O)[C@H]1C[C@@H]2CN(Cc3ccc(OC)cc3)C[C@H]1O2.O=C(O)C(F)(F)F", "Percent Effect": 98.44}, {"molecule": "Cc1nnc2n1CCN(C(=O)CN1C(=O)C(C)Oc3ccccc31)C2", "note": "(centres undefined)", "Percent Effect": 3.234}, {"molecule": "CC(=O)N1CCCC1c1nc(C)no1", "note": "(centres undefined)", "Percent Effect": 122.1}, {"molecule": "CCCN(Cc1cnn(C)c1)S(=O)(=O)c1ccc(F)c(C#N)c1", "Percent Effect": 88.2}, {"molecule": "CCc1cccc(C)c1NC(=O)C1CC(=O)N(Cc2ccccn2)C1", "note": "(centres undefined)", "Percent Effect": 16.74}, {"molecule": "Cc1cccc(CNC(=O)CCc2c(C)nc3cc(O)nn3c2C)n1", "Percent Effect": 101.6}, {"molecule": "COc1cc(C2C3=C(COC3=O)Nc3[nH]nc(C)c32)cc2c1OCO2", "note": "(centres undefined)", "Percent Effect": -6.627}, {"molecule": "CNCc1cc(F)ccc1Oc1ccc(F)cc1F", "Percent Effect": 116}, {"molecule": "COc1ccc2[nH]c(CNc3cc(C4CCNCC4)nc(C)n3)cc2c1", "Percent Effect": -0.5265}, {"molecule": "CSc1ncc(C(=O)NCc2cc3n(n2)CCCN(CC(C)C)C3)cn1", "Percent Effect": 10.82}, {"molecule": "CC(=O)N1CCN(Cc2ccsc2)CC2(CC(=O)N(C)C2)C1.O=C(O)C(F)(F)F", "note": "(centres undefined)", "Percent Effect": 101.7}, {"molecule": "CC(=O)NC[C@H]1COCc2nc3c(C)cccc3n21", "Percent Effect": 4.229}, {"molecule": "O=C1CN(C(=O)CC2C(=O)NCCN2CC2CCCCC2)CCN1", "note": "(centres undefined)", "Percent Effect": -19.63}, {"molecule": "O=C1CCC(C(=O)N2CCC(Cn3cc(C4CCCC4)nn3)CC2)=NN1", "Percent Effect": -1.401}, {"molecule": "O=C(O)C(=O)O.c1cnc(-c2noc(C3CN(Cc4ccsc4)C3)n2)cn1", "Percent Effect": 20.73}, {"molecule": "COc1cccc2c1OCC(C(=O)NC1CCN(S(C)(=O)=O)CC1)C2", "note": "(centres undefined)", "Percent Effect": 11.83}, {"molecule": "CC(C)=Cc1c(-c2ccccc2)ncn1CCS(C)(=O)=O", "Percent Effect": -13.72}, {"molecule": "Cc1nc(Nc2ncccn2)cc(C2CCCN2C2CCOCC2)n1", "note": "(centres undefined)", "Percent Effect": -10.06}, {"molecule": "Cc1cnn(CC2CCCN2C(=O)CCc2ccsc2)c1", "note": "(centres undefined)", "Percent Effect": -5.285}, {"molecule": "CC(C)(CNc1cc(F)ccc1F)S(C)(=O)=O", "Percent Effect": -17.31}, {"molecule": "O=C(c1ccc2cccc(F)c2n1)N1CCN(CCn2cncn2)CC1", "Percent Effect": -17.81}, {"molecule": "Cc1cccc(C(C)(C)CNc2cn[nH]c(=O)c2Cl)c1", "Percent Effect": 26.78}]}]}
